Measurements taken from PubChem BioAssay AID624167 (Sanford-Burnham Center for Chemical Genomics, 2012).

Experiment: inhibition of PEG-3 promoter-driven reporter – cell-based, HeLa, luciferase, CREF/GAPDH counter-screen panel, dose response (AID 624167)
Details: CREF/GAPDH counter-screens; run 2, dose range 1, at 100 µM (top of the series)

Row | SMILES | inhibition [%]
1 | O=C(CSC1c2ccccc2-c2ccccc21)N/N=C/c1ccccc1O | 53.7
2 | CCC(c1nnnn1-c1ccc2c(c1)OCCO2)N1CCC(n2c(=O)[nH]c3ccccc32)CC1 (stereo not drawn) | 100
3 | CC(=O)OC1(C)CC(C)C(=O)C(C(O)CC2CC(=O)NC(=O)C2)C1 (stereo not drawn) | 95.8
4 | COC(COC(N)=O)C1=C(N2CC2)C(=O)C(C)=C(N2CC2)C1=O (stereo not drawn) | 89
5 | CC1=CC2/C=C(\C)CCC(O)C(O)/C=C/C(=O)C23C(=O)NC(CC(C)C)C3C1C (stereo not drawn) | 100
6 | COc1cc2nc(CN3CC=C(c4ccccc4)CC3)[nH]c(=O)c2cc1OC | 59.5
7 | C=Cc1cc(OC)c2c(c1)c(=O)oc1c2cc(OC)c2c(O)ccc(C3OC(C)C(O)C(C)(O)C3O)c21 (stereo not drawn) | 40.5
8 | CC(=O)OC1CC[C@]2(C#N)[C@H]3CC[C@]4(C)[C@H](C5C=CC(=O)O5)CCC4(O)C3CCC2(O)C1 (stereo partly drawn) | 83.6
